# Assay results published in PubChem BioAssay.
# Active and inactive are the calls of the source.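 Rule for the calls, unless noted: active = normalized viability below 100% at a tested concentration; inactive = the rest.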
# Columns and labels:
# [1] = MELAS cybrid and Rieske KO viability enhancers – cell-based, MELAS cybrids, Rieske KO mouse fibroblasts, CellTiter-Glo, primary screen (AID 1508586;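 active = mean z-score across replicates of 1.96 or higher in either the MELAS or the Rieske mutant cell line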;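 note: z relative to plate mean and SD of compound and empty wells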); details: low glucose
# [2] = galactose survival enhancers in mitochondrial complex I cybrids – cell-based, galactose medium, ATP luminescence, primary screen (AID 1645843;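 active = z-score of at least 1.8 in each of two replicates, scored against plate mean and spread of sample wells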;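 note: positive z means more ATP and so rescue of galactose-driven cybrid death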); details: complex I mutant cybrid cells, 72 h, stronger effect = higher value
# [3] = liver-stage malaria parasite load reduction – cell-based, known kinase inhibitor set, luminescence, hepatoma host viability (AID 624392; call rule not given here;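 note: infected cells incubated roughly two days before readout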); details: Plasmodium liver stage in hepatoma cells, luciferase luminescence, concentration not given here; liver cell % of control: measured here: host liver cell viability; parasite % of control: stronger effect = lower value
# [4] = altered dexamethasone sensitivity, NF-kB reporter, cell-based, luciferase, IL-1B stimulus (AID 624486; call rule not given here;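 for percent of negative control (+Dex): 100% = mean signal of vehicle control wells on the plate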); details: IL-1B + dexamethasone, luminescence; percent of negative control (+Dex): actives lie on both sides, concentration not given here; z-score: measured here: IL-1B alone, no Dex
# [5] = C. elegans survival during P. aeruginosa infection – whole organism (AID 651566; call rule not given here;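 note: tested at 14 µM; sign flipped so higher z means a lower ratio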); details: C. elegans killed by P. aeruginosa, survival ratio
# [6] = pro-inflammatory signaling induction in mouse macrophages – cell-based, murine, luminescence (AID 652131; call rule not given here); details: murine macrophage pro-inflammatory reporter, stronger effect = higher value
# [7] = drug combination growth inhibition, ovarian cancer – cell-based, oncology-focused library, rucaparib conditional, profiling panel (AID 1508598); details: patient-derived ovarian cancer cells, CellTiter-Glo viability, 144 h, stronger effect = lower value
# [8] = MELAS cybrid survival, CellTiter-Glo 48 h, stronger effect = higher value
# [9] = Rieske KO mouse fibroblast survival, CellTiter-Glo 72 h
smiles,measurement,setting,value
Cc1ccc(C(=O)N[C@H]2C[C@H]3C(=O)N[C@@H](Cc4ccc(O)cc4)C(=O)N3C2)cc1F,z-score,[1]; [8],-0.462 (inactive)
same,z-score,[1]; [9],-0.468
same,z-score,[2],0.075 (inactive)
COc1ccc(CN2C(=O)N(C)C3(CCN(Cc4nc(-c5ccccc5)cs4)CC3)C2=O)cc1,z-score,[1]; [8],-0.259 (inactive)
same,z-score,[1]; [9],-0.0505
same,z-score,[2],-0.2 (inactive)
COc1ccc(CN2C[C@H](C(=O)Nc3ccc4c(c3)CCC4)C[C@H](C(=O)N3CCCCC3)C2)cc1OC,z-score,[1]; [8],0.5 (inactive)
same,z-score,[1]; [9],0.0365
same,z-score,[2],-1.66 (inactive)
CCCc1c(C(=O)N[C@H]2C[C@H]3C(=O)N[C@H](Cc4ccc(O)cc4)C(=O)N3C2)cnn1-c1ccccc1,z-score,[1]; [8],-0.275 (inactive)
same,z-score,[1]; [9],-0.357
same,z-score,[2],-1.02 (inactive)
CC(C)CCNc1cc(C(=O)NCCCn2ccnc2)cc(S(=O)(=O)N2CCCC2)c1,z-score,[1]; [8],0.646 (inactive)
same,z-score,[1]; [9],-0.386
same,z-score,[2],-0.97 (inactive)
O=C1N[C@@H](Cc2ccccc2)C(=O)N2CCN(C(=O)c3cccs3)C[C@H]12,z-score,[1]; [8],-0.168 (inactive)
same,z-score,[1]; [9],-0.046
same,z-score,[2],-1.15 (inactive)
CN1C(=O)N(Cc2ccccc2)C2(CCN(Cc3nc4ccccc4n3C)CC2)C1=O,z-score,[1]; [8],0.0463 (inactive)
same,z-score,[1]; [9],-0.298
same,z-score,[2],-0.11 (inactive)
COC(=O)CN1C(=O)N(CCc2ccccc2)C2(CCN(Cc3ccc4c(c3)OCCO4)CC2)C1=O,z-score,[1]; [8],-0.212 (inactive)
same,z-score,[1]; [9],-0.109
same,z-score,[2],1.24 (inactive)
Cc1ccc(-c2cc(C(=O)NCc3c(C)nn(C)c3C)cc(S(=O)(=O)N3CCOCC3)c2)s1,z-score,[1]; [8],-0.303 (inactive)
same,z-score,[1]; [9],-0.219
same,z-score,[2],0.42 (inactive)
COC(=O)c1c(NC(=O)c2ccoc2)c2cc(NC(C)CSC)cnc2n1Cc1ccccc1 (stereo not drawn),z-score,[1]; [8],-1.27 (inactive)
same,z-score,[1]; [9],0.841
same,z-score,[2],-1.28 (inactive)
COc1ccc(/C=C/CN2CCc3c(cc(-c4cccc(-n5nc(C)cc5C)c4)c(=O)n3C)C2)cc1,z-score,[1]; [8],-0.672 (inactive)
same,z-score,[1]; [9],-0.157
same,z-score,[2],-0.63 (inactive)
COCc1ccc(C(=O)N2CCc3c(cc(-c4ccncc4)c(=O)n3CCN3CCCCC3)C2)o1,z-score,[1]; [8],-0.345 (inactive)
same,z-score,[1]; [9],0.626
same,z-score,[2],0.77 (inactive)
COc1cccc(-c2cc3c(n(Cc4ccccn4)c2=O)CCN(C(=O)c2csc(C)n2)C3)c1,z-score,[1]; [8],-0.876
same,z-score,[1]; [9],3.95
same,z-score,[2],-0.495 (inactive)
Cc1ccc(C(C)CCN2CCc3c(c(C(=O)N4CCC(O)CC4)nn3CCc3ccccc3)C2)o1 (stereo not drawn),z-score,[1]; [8],-0.676 (inactive)
same,z-score,[1]; [9],-0.539
same,z-score,[2],0.6 (inactive)
CCn1nc(C(=O)N2CCCC2)c2c1CCC(NCCC1=CCCCC1)C2 (stereo not drawn),z-score,[1]; [8],1.1 (inactive)
same,z-score,[1]; [9],-0.76
same,z-score,[2],-1.23 (inactive)
CC(C)C[C@H]1C(=O)N2CCN(Cc3cccc4ncccc34)C[C@@H]2C(=O)N1C,z-score,[1]; [8],-0.521 (inactive)
same,z-score,[1]; [9],-0.107
same,z-score,[2],-0.23 (inactive)
CC(C)NS(=O)(=O)c1cc(NC2CCCCC2)cc(C(=O)NC2Cc3ccccc3C2)c1,z-score,[1]; [8],-0.22 (inactive)
same,z-score,[1]; [9],-0.431
same,z-score,[2],-0.045 (inactive)
CC(C)CN1CC(OCc2cccc(F)c2)CN(C(=O)c2cccc(N3CCNC3=O)c2)CC1=O (stereo not drawn),z-score,[1]; [8],-0.284 (inactive)
same,z-score,[1]; [9],-0.354
same,z-score,[2],0.795 (inactive)
Cc1cnc(CNC(=O)c2cc(-c3ccccc3)cc(S(=O)(=O)N3CCN(C)CC3)c2)cn1,z-score,[1]; [8],0.213 (inactive)
same,z-score,[1]; [9],-0.355
same,z-score,[2],-0.045 (inactive)
Cc1ccc(-c2cc(C(=O)NCC3CC3)cc(S(=O)(=O)N3CCOCC3)c2)s1,z-score,[1]; [8],-0.142 (inactive)
same,z-score,[1]; [9],0.0847
same,z-score,[2],0.15 (inactive)
CCc1nc(CNc2cc(C(=O)NCc3ccccn3)cc(S(=O)(=O)N3CCCC3)c2)c(C)[nH]1,z-score,[1]; [8],-0.302 (inactive)
same,z-score,[1]; [9],-0.597
same,z-score,[2],0.97 (inactive)
CN1CCCC1CCNC(=O)[C@H]1CNC[C@@H](COc2cccc(F)c2)C1 (stereo partly drawn),z-score,[1]; [8],-0.0942 (inactive)
same,z-score,[1]; [9],0.269
same,z-score,[2],1.83 (inactive)
COC(=O)c1c(NC(C)=O)c2cc(NC3CCOCC3)cnc2n1CCc1ccc(OC)cc1,z-score,[1]; [8],-0.209 (inactive)
same,z-score,[1]; [9],0.565
same,z-score,[2],0.445 (inactive)
CN1C(=O)N(CCCc2ccncc2)C(=O)C12CCN(C1CCSCC1)CC2,z-score,[1]; [8],-0.208 (inactive)
same,z-score,[1]; [9],-0.033
same,z-score,[2],1.08 (inactive)
Cc1c(CN2CC(=O)N(Cc3ccccc3)CC(O)C2)c(=O)n(-c2ccccc2)n1C (stereo not drawn),z-score,[1]; [8],0.325 (inactive)
same,z-score,[1]; [9],-0.72
same,z-score,[2],0.83 (inactive)
Cc1[nH]cnc1CNc1cc(C(=O)Nc2cccc(N(C)C)c2)cc(S(=O)(=O)N2CCCC2)c1,z-score,[1]; [8],-0.329 (inactive)
same,z-score,[1]; [9],-0.954
same,z-score,[2],0.055 (inactive)
NC(=O)Cc1ccccc1Oc1nccc(-c2c(-c3ccc(F)cc3)ncn2C2CCNCC2)n1,liver cell % of control,[3],110%
same,parasite % of control,[3],160% (inactive)
same,percent of negative control (+Dex),[4],105% (inactive)
same,z-score,[4],0.475
same,z-score,[5],-0.78 (inactive)
same,z-score,[6],0.598 (inactive)
same,z-score,[1]; [8],-0.586 (inactive)
same,z-score,[1]; [9],-0.373
c1ccc(Cn2c(-c3ccc(OC[C@H](C4CCNCC4)n4c(-c5ccccc5)nc5ccccc54)cc3)nc3ccccc32)cc1,viability,"[7]; at 0.000305 µM, OCI-C5x cells, with rucaparib 10 µM, 100% = cells with rucaparib alone",117% (inactive)
same,viability,"[7]; at 0.000305 µM, OCI-C5x cells, without rucaparib",110% (inactive)
same,viability,"[7]; at 0.000305 µM, OCI-P5x cells, with rucaparib 20 µM, 100% = cells with rucaparib alone",90.3% (active)
same,viability,"[7]; at 0.000305 µM, OCI-P5x cells, without rucaparib",96.7% (active)
same,viability,"[7]; at 0.00122 µM, OCI-C5x cells, with rucaparib 10 µM, 100% = cells with rucaparib alone",123% (inactive)
same,viability,"[7]; at 0.00122 µM, OCI-C5x cells, without rucaparib",125% (inactive)
same,viability,"[7]; at 0.00122 µM, OCI-P5x cells, with rucaparib 20 µM, 100% = cells with rucaparib alone",98.1% (active)
same,viability,"[7]; at 0.00122 µM, OCI-P5x cells, without rucaparib",99.5% (active)
same,viability,"[7]; at 0.00488 µM, OCI-C5x cells, with rucaparib 10 µM, 100% = cells with rucaparib alone",125% (inactive)
same,viability,"[7]; at 0.00488 µM, OCI-C5x cells, without rucaparib",126% (inactive)
same,viability,"[7]; at 0.00488 µM, OCI-P5x cells, with rucaparib 20 µM, 100% = cells with rucaparib alone",99.2% (active)
same,viability,"[7]; at 0.00488 µM, OCI-P5x cells, without rucaparib",101% (inactive)
same,viability,"[7]; at 0.0195 µM, OCI-C5x cells, with rucaparib 10 µM, 100% = cells with rucaparib alone",121% (inactive)
same,viability,"[7]; at 0.0195 µM, OCI-C5x cells, without rucaparib",107% (inactive)
same,viability,"[7]; at 0.0195 µM, OCI-P5x cells, with rucaparib 20 µM, 100% = cells with rucaparib alone",96.1% (active)
same,viability,"[7]; at 0.0195 µM, OCI-P5x cells, without rucaparib",106% (inactive)
same,viability,"[7]; at 0.0781 µM, OCI-C5x cells, with rucaparib 10 µM, 100% = cells with rucaparib alone",110% (inactive)
same,viability,"[7]; at 0.0781 µM, OCI-C5x cells, without rucaparib",117% (inactive)
same,viability,"[7]; at 0.0781 µM, OCI-P5x cells, with rucaparib 20 µM, 100% = cells with rucaparib alone",95.8% (active)
same,viability,"[7]; at 0.0781 µM, OCI-P5x cells, without rucaparib",105% (inactive)
same,viability,"[7]; at 0.313 µM, OCI-C5x cells, with rucaparib 10 µM, 100% = cells with rucaparib alone",118% (inactive)
same,viability,"[7]; at 0.313 µM, OCI-C5x cells, without rucaparib",120% (inactive)
same,viability,"[7]; at 0.313 µM, OCI-P5x cells, with rucaparib 20 µM, 100% = cells with rucaparib alone",105% (inactive)
same,viability,"[7]; at 0.313 µM, OCI-P5x cells, without rucaparib",109% (inactive)
same,viability,"[7]; at 1.25 µM, OCI-C5x cells, with rucaparib 10 µM, 100% = cells with rucaparib alone",130% (inactive)
same,viability,"[7]; at 1.25 µM, OCI-C5x cells, without rucaparib",131% (inactive)
same,viability,"[7]; at 1.25 µM, OCI-P5x cells, with rucaparib 20 µM, 100% = cells with rucaparib alone",33.8% (active)
same,viability,"[7]; at 1.25 µM, OCI-P5x cells, without rucaparib",102% (inactive)
same,viability,"[7]; at 5 µM, OCI-C5x cells, with rucaparib 10 µM, 100% = cells with rucaparib alone",1.56% (active)
same,viability,"[7]; at 5 µM, OCI-C5x cells, without rucaparib",3.14% (active)
same,viability,"[7]; at 5 µM, OCI-P5x cells, with rucaparib 20 µM, 100% = cells with rucaparib alone",1.07% (active)
same,viability,"[7]; at 5 µM, OCI-P5x cells, without rucaparib",1.44% (active)
